From PubChem
POLK inh = inhibitors of human DNA polymerase kappa | Q9UBT6 | purified Pol kappa, fluorescent DNA synthesis assay, 10 min | Potency, µM (titrated, usually from 107 µM), actives largely listed as inhibitors | hit rate 0.53% among 400,000
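Enzyme at 10 nM met test compounds for 15 min at room temperature. Substrate addition (50 nM final) began the reaction, which was monitored by fluorescence at 0 and 10 min.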
WRN inhibitor = inhibitors of human WRN helicase. Q14191. WRN helicase unwinding, fluorescent forked duplex, kinetic. Potency, µM (titrated, usually from 114 µM), hits mostly inhibitors. hit rate 0.46% among 360,000; also: nearly all actives have a fitted effect of over 55% in size
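Screening of the MLSMR collection measured strand separation of a quenched forked DNA duplex (100 nM) by 20 nM WRN with 2 mM ATP, all final. Compounds were preincubated with enzyme 15 min at room temperature.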
POLI inh = DNA polymerase iota (human) inhibition | Q9UNA4 | Pol iota fluorescent replication assay, 10 min | Potency, µM (doses to about 115 µM), usual class: inhibitors | hit rate 1% among 390,000
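Pol iota at 10 nM preincubated 15 min with compounds at room temperature; reaction started with fluorescent substrate, 50 nM final. Fluorescence read kinetically at 0 and 10 min; buffer-only wells as negative control.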
Pol beta inh = inhibitors of human DNA polymerase beta; hit rate 1.3% among 340,000; Potency, µM (highest dose often 114 µM), actives largely listed as inhibitors; Pol beta primer extension/strand displacement, fluorescence kinetic; P06746; AID 485314
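Pol beta (10 nM) and compounds were preincubated 15 min at room temperature, then 50 nM substrate (final) started primer extension/strand displacement. Reads were taken at 0 and 10 min; concentration-response data were fitted to a four-parameter Hill equation.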
FEN1 inh = inhibitors of human flap endonuclease 1; AID 588795; Recombinant FEN1 flap cleavage, fluorescence, 15 min; hit rate 0.35% among 390,000; Potency, µM (highest dose often 114 µM), most hits filed as inhibitors; also: nearly all actives have a fitted effect of over 65% in size
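Concentration–response screening of FEN1 (10 nM): 15 min compound preincubation at room temperature, reaction started with 50 nM substrate and read at 0 and 15 min. Corrected, normalized data were fitted by a four-parameter Hill equation.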
Pol eta inh = blocks human DNA polymerase eta activity. AID 588591. hit rate 1.2% among 390,000. Potency, µM (highest dose often 114 µM), hits mostly inhibitors. recombinant Pol eta, fluorescent DNA replication assay
Target sequence (Q9Y253 whole entry, looked up): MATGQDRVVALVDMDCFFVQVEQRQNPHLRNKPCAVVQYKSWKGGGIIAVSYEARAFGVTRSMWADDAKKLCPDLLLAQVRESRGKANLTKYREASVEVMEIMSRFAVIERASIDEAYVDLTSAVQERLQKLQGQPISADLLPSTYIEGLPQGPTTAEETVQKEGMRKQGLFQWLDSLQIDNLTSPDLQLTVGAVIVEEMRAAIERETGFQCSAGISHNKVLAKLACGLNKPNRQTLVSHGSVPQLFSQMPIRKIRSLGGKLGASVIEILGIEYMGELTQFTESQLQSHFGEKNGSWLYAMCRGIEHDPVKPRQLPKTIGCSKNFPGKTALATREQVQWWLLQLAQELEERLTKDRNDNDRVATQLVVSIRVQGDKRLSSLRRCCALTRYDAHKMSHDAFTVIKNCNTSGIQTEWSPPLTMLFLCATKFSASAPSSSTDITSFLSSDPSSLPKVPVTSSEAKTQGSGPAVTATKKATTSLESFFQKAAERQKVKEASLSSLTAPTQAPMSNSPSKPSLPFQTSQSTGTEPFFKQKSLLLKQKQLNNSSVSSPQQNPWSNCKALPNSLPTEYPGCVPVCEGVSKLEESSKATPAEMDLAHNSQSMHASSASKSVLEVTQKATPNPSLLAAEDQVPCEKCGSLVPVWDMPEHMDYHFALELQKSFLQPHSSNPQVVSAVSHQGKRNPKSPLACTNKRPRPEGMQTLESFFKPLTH
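Pol eta at 10 nM preincubated with compounds 15 min at room temperature; reaction started with fluorescent substrate (50 nM final) and read kinetically at 0 and 10 min.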
Each line names hits and unclear results; the compound was inactive in the other large screens. Hits are enriched below; roughly 2.4% of the tested compounds scored in any of these assays. Calls follow the shape of the dose curve; as a rule, active = well fitted curve in the direction sought with a large enough effect; inconclusive = small, poorly fitted or top-dose-only effect, or another doubt; inactive = no such curve, though single readings can be large; an effect the other way counts as inactive or inconclusive.

COc1ccc(C2=NOC(C(=O)NCc3ccco3)C2)cc1 (stereo not given)	none
Cc1ccc2nc(CSc3nnc(Nc4ccccc4F)s3)cc(=O)n2c1	POLI inh inconclusive, Pol beta inh 22µM
CCCCn1c(N)c(-c2nc3ccccc3o2)c2c([N+](=O)[O-])nn(CC)c(=O)c21	Pol eta inh 3.5µM
Cc1ccc(CNC(=O)c2cc3c(s2)-c2c(C)cccc2OC3)cc1	POLI inh inconclusive, Pol beta inh 14µM (no result: WRN inhibitor)
O=C(Cn1ncc(Cl)c(Cl)c1=O)NC1CCS(=O)(=O)C1 (stereo not given)	POLK inh inconclusive, POLI inh 14.1µM, Pol beta inh inconclusive, Pol eta inh inconclusive
Cc1ccc(S(=O)(=O)CCC(=O)c2cccc([N+](=O)[O-])c2)cc1	WRN inhibitor 14.1µM
COC(=O)c1cc2occc2n1Cc1ccc(F)cc1Cl	none (no result: WRN inhibitor)
O=C(CCC(=O)c1cccs1)NCCc1ccc(F)cc1	none (no result: Pol beta inh)
Cc1ccc(OCC(=O)O)c(O)c1	none (no result: Pol beta inh)
O=[N+]([O-])c1cnc(Sc2ccncn2)s1	POLI inh inconclusive
COc1cccc(CNC(=O)Cn2c(=O)ccc3cc(S(=O)(=O)N4CCC(C)CC4)ccc32)c1	none (no result: WRN inhibitor)
C=CCn1c(COc2ccc(F)cc2)nnc1SCC(=O)NC(=O)NCc1ccco1	POLK inh inconclusive, POLI inh 50µM, Pol beta inh 25µM, Pol eta inh inconclusive
C/C(=N\NC(=O)c1ccc(Br)cc1)C1C(=O)c2ccccc2C1=O	none
CN1CC[C@@]2(CCCN(S(=O)(=O)c3ccccc3)C2)C1	none (no result: WRN inhibitor, POLI inh, Pol beta inh, FEN1 inh, Pol eta inh)
CC1CN(C2=Nc3cccc4cccc2c34)CC(C)O1 (stereo not given)	POLI inh 25.1µM
Cc1[nH]c(=O)nc(SCc2cccc(Cl)c2)c1C#N	WRN inhibitor inconclusive, Pol beta inh 71µM
CCOC(=O)c1c(NC(C)=O)sc2c(OCCN(CC)CC)c(Br)ccc12	FEN1 inh inconclusive
Cc1cc(C)n(C(C)CC(=O)Nc2ccc(C)c(N(C)C)c2)n1 (stereo not given)	none (no result: WRN inhibitor)
CCCC/C=C/[C@H](c1ccccc1)[C@H](CO)Cc1ccc2ccccc2c1	POLI inh inconclusive (no result: WRN inhibitor, Pol beta inh, Pol eta inh)
O=C(CCc1nc2ccccc2c(=O)[nH]1)NCC(=O)Nc1ccc(F)c(F)c1	none (no result: Pol beta inh)
COc1ccc(C(=O)NCc2ccc3c(c2)CCN3C(=O)c2ccncc2)cc1	none (no result: WRN inhibitor)
O=C(O)c1cccc(NC(=S)NC(=O)c2ccc(-c3ccc(Cl)cc3)o2)c1	WRN inhibitor inconclusive, POLI inh inconclusive, Pol beta inh inconclusive, FEN1 inh inconclusive, Pol eta inh inconclusive
O=C(N/N=C/c1ccccn1)c1cc(-c2ccc(Cl)s2)[nH]n1	Pol beta inh 35µM
O=C(C=Cc1ccccc1)CC(c1ccccc1)N1CCOCC1 (stereo not given)	POLI inh 20µM, Pol eta inh inconclusive (no result: Pol beta inh)
O=C1OC(c2cccs2)=N/C1=C\c1ccc(-c2cccc(Cl)c2)o1	POLI inh inconclusive, Pol eta inh inconclusive
Cc1ccc(-n2nc3c(N4CCC(C(=O)NCc5ccc(C)o5)CC4)nnc(C)c3c2C)cc1	POLI inh inconclusive, Pol beta inh 0.398µM, FEN1 inh inconclusive
COc1ccc(N2CCN(C(=O)c3cc4c(s3)-c3c(C)cccc3OC4)CC2)cc1	none (no result: WRN inhibitor)
O=c1c(Cl)c(N/N=C/c2ccc(Br)cc2)cnn1-c1ccccc1	POLK inh inconclusive, WRN inhibitor inconclusive, POLI inh inconclusive, Pol beta inh 17.8µM, FEN1 inh inconclusive, Pol eta inh inconclusive
NC(=O)CCC1NC(=O)C(Cc2ccccc2)NC(=O)C(Cc2ccc(O)cc2)NC(=O)CCSSCC(C(=O)N2CCCC2C(=O)NC(CCCN=C(N)N)C(=O)NCC(N)=O)NC(=O)C(CC(N)=O)NC1=O (stereo not given)	none (no result: WRN inhibitor, POLI inh, Pol beta inh, FEN1 inh, Pol eta inh)
O=S(=O)(c1ccc(-c2csc(=Nc3ccc(OC(F)(F)Cl)cc3)n2CCCO)cc1)N1CCCC1	Pol beta inh inconclusive (no result: WRN inhibitor)
Cc1ccc(C)c(NC(=O)CN2C(=O)CCc3ccccc32)c1	POLK inh inconclusive, POLI inh 79µM, Pol beta inh 22µM (no result: WRN inhibitor)
N#Cc1c(NC(=O)c2ccc(Cn3cc(Br)cn3)o2)sc2c1CCCCC2	POLI inh inconclusive, Pol eta inh inconclusive
CC(=O)OCCCNc1cc(Sc2nc3ccccc3s2)c2nonc2c1[N+](=O)[O-]	Pol eta inh inconclusive
CC1(C)OB(c2cnc(C#N)nc2)OC1(C)C	none (no result: WRN inhibitor, Pol beta inh, Pol eta inh)
Cc1csc2nc(COC(=O)c3ccccc3NC(=O)COc3ccccc3F)cc(=O)n12	Pol beta inh 25.1µM (no result: WRN inhibitor)
CC(C)CCC[C@@H](C)[C@H]1CC[C@H]2[C@@H]3CC=C4C[C@@H](O)CC[C@]4(C)[C@H]3CC[C@]12C	none (no result: WRN inhibitor, POLI inh, Pol beta inh, FEN1 inh, Pol eta inh)
COc1cccc(/C=C2\Oc3cc(OCC(=O)N4Cc5ccccc5C[C@H]4C(=O)O)ccc3C2=O)c1	POLI inh inconclusive, FEN1 inh inconclusive, Pol eta inh 50.1µM
COc1cc(O)c(C(CC(=O)N2CCCC(C)C2)c2ccc3c(c2)OCO3)c(OC)c1 (stereo not given)	none
COc1ccc(-c2csc(NC(=O)CSc3nc(C)nc4sc(C(=O)O)c(C)c34)n2)cc1	POLK inh 32µM, WRN inhibitor inconclusive, POLI inh inconclusive, Pol beta inh 7.1µM, FEN1 inh inconclusive, Pol eta inh 22µM
COc1ccc(OC)c(NC(=O)c2cc(-c3cc(C)ccc3O)n[nH]2)c1	POLI inh 25µM
O=C(NCc1ccccn1)c1ccc(Cn2c(=S)[nH]c3ccccc3c2=O)cc1	POLI inh 50µM, Pol beta inh inconclusive
Cc1ccc(-n2nc(C)c3c2OC(N)=C(C#N)C3c2ccoc2)cc1 (stereo not given)	POLI inh 20µM, Pol beta inh 28.2µM
Cc1cc(C)c(NC(=O)CN2C(=O)c3cccnc3Oc3ccc(C)cc32)c(C)c1	POLI inh 89µM, Pol beta inh inconclusive (no result: WRN inhibitor)
O=C1OC(NC(=O)c2ccccc2)C(n2cc(CO)nn2)=C1Cl (stereo not given)	WRN inhibitor 50µM, POLI inh inconclusive
CN1C(=O)/C(=C/c2ccccc2OCc2ccc(C(=O)O)cc2)NC1=S	POLI inh inconclusive
O=c1c2ccccc2cnn1Cc1nnc(-c2cccs2)o1	POLI inh inconclusive, Pol beta inh 45µM
CC(NC(=O)COC(=O)c1ccc([N+](=O)[O-])s1)c1ccccc1 (stereo not given)	POLI inh inconclusive, Pol beta inh 15.8µM, Pol eta inh inconclusive
CCCOC(=O)CSC1=C(C#N)C(c2ccccc2OCC)C(C#N)C(=O)N1 (stereo not given)	POLI inh inconclusive, Pol beta inh inconclusive
COc1cccc(/C=N/Nc2ccc([N+](=O)[O-])cc2)c1O	Pol beta inh 45µM
